# Data from PubChem BioAssay (EPA / NIEHS).
# Active and inactive are the calls of the source. How the source made its calls: active means hit-call score of the fitted dose curve at least 0.9, where 1 is the maximum; inactive means score below 0.9.
# Legend:
# Conditions in all cases: mRNA level, 48 h; actives raise or lower the signal
# [1] = read-out: DNA damage-inducible transcript 3 (DDIT3), DDIT3 (gene 1649); assay: LTEA_HepaRG_DDIT3: Life Technologies and Expression Analysis (LTEA) Assay for DNA damage-inducible transcript 3 (DDIT3) using HepaRG (AID 2283488)
# Method in brief: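 Cells are human HepaRG liver cells treated for 48 h with eight half-log concentrations up to 100 uM in 0.5% DMSO. Transcript levels come from qRT-PCR normalized to three housekeeping genes, with activity fitted in both directions relative to vehicle.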
# [2] = read-out: Pro-epidermal growth factor (Homo sapiens) (UniProt P01133); assay: LTEA_HepaRG_EGF: Life Technologies and Expression Analysis (LTEA) Assay for Epidermal growth factor (EGF) using HepaRG (AID 2283489)
# Method in brief: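 Concentration-response mRNA assay: HepaRG cells dosed 48 h (max 100 uM, 0.5% DMSO), EGF measured by qRT-PCR and normalized to ACTB/GAPDH/POLR2A.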
# [3] = read-out: Early growth response protein 1 (EGR1) transcription factor, EGR1 (gene 1958); assay: LTEA_HepaRG_EGR1: Life Technologies and Expression Analysis (LTEA) Assay for Early growth response protein 1 (EGR1) transcription factor using HepaRG (AID 2283490)
# Method in brief: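 EGR1 expression change in human HepaRG after 48 h chemical exposure, assessed by housekeeping-normalized qRT-PCR; concentration-response up to 100 uM, fitted in both directions against DMSO controls.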
# [4] = read-out: Ezrin (EZR), EZR (gene 7430); assay: LTEA_HepaRG_EZR: Life Technologies and Expression Analysis (LTEA) Assay for Ezrin (EZR) using HepaRG (AID 2283491)
# Method in brief: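 HepaRG, 48 h chemical exposure, 8-pt half-log series from 100 uM, 0.5% DMSO vehicle, duplicates. Read-out: EZR mRNA by TaqMan qRT-PCR (Fluidigm array), housekeeping-normalized; bidirectional curve fit vs DMSO baseline.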
# [5] = read-out: Cytochrome P450 3A7 (Homo sapiens) (UniProt P24462); assay: LTEA_HepaRG_CYP3A7: Life Technologies and Expression Analysis (LTEA) Assay for CYP3A7 using HepaRG (AID 2283492)
# Method in brief: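 qRT-PCR of CYP3A7 in HepaRG lysates after 48 h treatment; concentration-response (8 points, max 100 uM) analysed bidirectionally relative to 0.5% DMSO controls.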
# [6] = read-out: Fatty Acid-Binding Protein 1 (FABP1), FABP1 (gene 2168); assay: LTEA_HepaRG_FABP1: Life Technologies and Expression Analysis (LTEA) Assay for Fatty Acid-Binding Protein 1 (FABP1) using HepaRG (AID 2283494)
# Method in brief: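 Values reflect bidirectional concentration-response fitting of FABP1 mRNA change against 0.5% DMSO controls. Human HepaRG cultures received eight half-log doses (top 100 uM) for 48 h; expression quantified by TaqMan qRT-PCR with housekeeping-gene normalization.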
# [7] = read-out: Cytochrome P450 4A22 (Homo sapiens) (UniProt Q5TCH4); assay: LTEA_HepaRG_CYP4A22: Life Technologies and Expression Analysis (LTEA) Assay for Cytochrome P450 4A22 (CYP4A22) using HepaRG (AID 2283495)
# Method in brief: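 Concentration-response (8 points, max 100 uM, 0.5% DMSO) in human HepaRG liver cells after 48 h exposure. CYP4A22 mRNA by TaqMan qRT-PCR with housekeeping-gene normalization.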
# [8] = read-out: Cytochrome P450 7A1 (Homo sapiens) (UniProt P22680); assay: LTEA_HepaRG_CYP7A1: Life Technologies and Expression Analysis (LTEA) Assay for Cytochrome P450 7A1 (CYP7A1) using HepaRG (AID 2283496)
# Method in brief: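 HepaRG, 48 h exposure, 8-pt half-log series from 100 uM, 0.5% DMSO vehicle, duplicates. Readout: TaqMan qRT-PCR mRNA vs three housekeeping genes; bidirectional curve fit against DMSO baseline.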
# [9] = read-out: Glutathione S-Transferase (GSTA2), GSTA2 (gene 2939); assay: LTEA_HepaRG_GSTA2: Life Technologies and Expression Analysis (LTEA) Assay for Glutathione S-Transferase (GSTA2) using HepaRG (AID 2283497)
# Method in brief: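 Oxidative-stress marker GSTA2 is quantified by TaqMan qRT-PCR in HepaRG cultures treated 48 h across an eight-point range to 100 uM. Expression is normalized to endogenous controls and compared with 0.5% DMSO vehicle.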
# [10] = read-out: Glutamate-cysteine ligase catalytic (GCLC), GCLC (gene 2729); assay: LTEA_HepaRG_GCLC: Life Technologies and Expression Analysis (LTEA) Assay for Glutamate-cysteine ligase catalytic (GCLC) using HepaRG (AID 2283498)
# Method in brief: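 Oxidative-stress marker GCLC is measured as mRNA change in human HepaRG liver cells after 48 h chemical treatment in 0.5% DMSO, eight concentrations from 100 uM. Activity is fitted bidirectionally against vehicle.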
# [11] = read-out: growth arrest and DNA damage 45 (GADD45G), GADD45G (gene 10912); assay: LTEA_HepaRG_GADD45G: Life Technologies and Expression Analysis (LTEA) Assay for growth arrest and DNA damage 45 (GADD45G) using HepaRG (AID 2283499)
# Method in brief: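 Concentration-response in HepaRG: 48 h dosing, 0.5% DMSO, highest level 100 uM. GADD45G expression by qRT-PCR, normalised to endogenous controls; bidirectional fit to DMSO.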
# [12] = read-out: Glutamate-cysteine ligase regulatory (GCLM), GCLM (gene 2730); assay: LTEA_HepaRG_GCLM: Life Technologies and Expression Analysis (LTEA) Assay for Glutamate-cysteine ligase regulatory (GCLM) using HepaRG (AID 2283500)
# Method in brief: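 Endpoint is GCLM transcript level by qRT-PCR, normalized to three housekeeping genes, after 48 h chemical exposure of human HepaRG cells (0.5% DMSO vehicle, top 100 uM, half-log dilutions). Fitting was bidirectional relative to DMSO.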
# [13] = read-out: Glutathione S-transferase M3 (GSTM3), GSTM3 (gene 2947); assay: LTEA_HepaRG_GSTM3: Life Technologies and Expression Analysis (LTEA) Assay for Glutathione S-transferase M3 (GSTM3) using HepaRG (AID 2283501)
# Method in brief: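 Expression of GSTM3 is determined by qRT-PCR in human liver HepaRG cells treated 48 h with an 8-point half-log range from 100 uM in 0.5% DMSO.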
# [14] = read-out: Heat shock 70 kDa protein 1 (HSPA1A), gene 3303; assay: LTEA_HepaRG_HSPA1A: Life Technologies and Expression Analysis (LTEA) Assay for Heat shock 70 kDa protein 1 (HSPA1A) using HepaRG (AID 2283502)
# Method in brief: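 Cells were plated and cultured for 48 h, then switched to serum-free induction medium. Chemicals were added at eight half-log concentrations up to 100 uM for 48 h. RNA was then isolated and HSPA1A measured by qRT-PCR with bidirectional curve fitting against DMSO.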
# [15] = read-out: 3-Hydroxy-3-Methylglutaryl-CoA Synthase 2 (HMGCS2), HMGCS2 (gene 3158); assay: LTEA_HepaRG_HMGCS2: Life Technologies and Expression Analysis (LTEA) Assay for 3-Hydroxy-3-Methylglutaryl-CoA Synthase 2 (HMGCS2) using HepaRG (AID 2283504)
# Method in brief: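 This steatosis marker was read as HMGCS2 mRNA change in HepaRG cells treated 48 h with up to 100 uM chemical. Normalisation used housekeeping genes; activity in either direction was fitted relative to 0.5% DMSO vehicle.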
# [16] = read-out: HGF (gene 3082); assay: LTEA_HepaRG_HGF: Life Technologies and Expression Analysis (LTEA) Assay for Hepatocyte Growth Facto (HGF) using HepaRG (AID 2283505)
# Method in brief: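 Using HepaRG monolayers kept in 0.5% DMSO, chemicals were tested in duplicate over eight half-log concentrations from 100 uM for 48 h. Endpoint: HGF mRNA change relative to DMSO, normalized to ACTB/GAPDH/POLR2A.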
# [17] = read-out: Insulin Like Growth Factor 1 (IGF1), IGF1 (gene 3479); assay: LTEA_HepaRG_IGF1: Life Technologies and Expression Analysis (LTEA) Assay for Insulin Like Growth Factor 1 (IGF1) using HepaRG (AID 2283506)
# Method in brief: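 Cells are thawed, plated and cultured 48 h, then exposed in duplicate to chemical (highest 100 uM, half-log steps, 0.5% DMSO) for another 48 h. Total RNA is analysed by Fluidigm qRT-PCR for IGF1 expression relative to vehicle.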
# [18] = read-out: Intercellular Adhesion Molecule 1 (ICAM1), ICAM1 (gene 3383); assay: LTEA_HepaRG_ICAM1: Life Technologies and Expression Analysis (LTEA) Assay for Intercellular Adhesion Molecule 1 (ICAM1) using HepaRG (AID 2283507)
# Method in brief: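 Using the human liver line HepaRG, compounds are tested in duplicate over 48 h at concentrations up to 100 uM. Expression is determined by TaqMan qRT-PCR, normalized to endogenous controls, and analysed relative to 0.5% DMSO vehicle.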
# [19] = read-out: CYP3A5 (gene 1577); assay: LTEA_HepaRG_CYP3A5: Life Technologies and Expression Analysis (LTEA) Assay for CYP3A5 using HepaRG (AID 2283493)
# Method in brief: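 Human HepaRG hepatic cells receive 48 h chemical treatment at eight concentrations (half-log steps from 100 uM) in 0.5% DMSO. Expression of CYP3A5 is quantified by Fluidigm qRT-PCR and normalized to three reference genes.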
# [20] = read-out: Hypoxia-inducible factor 1-alpha (Homo sapiens) (UniProt Q16665); assay: LTEA_HepaRG_HIF1A: Life Technologies and Expression Analysis (LTEA) Assay for Hypoxia-inducible factor 1 (HIF1A) Trancription factor using HepaRG (AID 2283503)
# Method in brief: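 HIF1A transcript level read by qRT-PCR (ACTB, GAPDH, POLR2A normalization) after 48 h chemical exposure of HepaRG cultures. Eight half-log concentrations, top 100 uM, 0.5% DMSO vehicle, duplicates; bidirectional curve fit against DMSO baseline.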
# Cytochrome P450 3A7 (Homo sapiens), sequence (P24462 whole entry, looked up): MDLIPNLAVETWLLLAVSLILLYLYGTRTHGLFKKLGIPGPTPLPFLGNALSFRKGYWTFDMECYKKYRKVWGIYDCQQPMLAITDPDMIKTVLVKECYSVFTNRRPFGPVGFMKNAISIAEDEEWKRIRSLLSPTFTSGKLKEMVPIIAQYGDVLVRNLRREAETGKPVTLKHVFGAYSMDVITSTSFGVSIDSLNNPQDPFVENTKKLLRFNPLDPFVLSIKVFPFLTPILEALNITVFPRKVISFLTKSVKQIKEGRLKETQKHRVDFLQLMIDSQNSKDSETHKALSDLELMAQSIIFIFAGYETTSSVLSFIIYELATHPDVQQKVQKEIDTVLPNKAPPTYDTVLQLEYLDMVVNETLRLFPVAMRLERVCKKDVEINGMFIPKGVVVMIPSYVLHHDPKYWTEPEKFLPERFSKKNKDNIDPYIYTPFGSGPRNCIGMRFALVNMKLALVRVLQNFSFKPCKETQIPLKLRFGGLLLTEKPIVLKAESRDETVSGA
# Hypoxia-inducible factor 1-alpha (Homo sapiens), sequence (Q16665 whole entry, looked up): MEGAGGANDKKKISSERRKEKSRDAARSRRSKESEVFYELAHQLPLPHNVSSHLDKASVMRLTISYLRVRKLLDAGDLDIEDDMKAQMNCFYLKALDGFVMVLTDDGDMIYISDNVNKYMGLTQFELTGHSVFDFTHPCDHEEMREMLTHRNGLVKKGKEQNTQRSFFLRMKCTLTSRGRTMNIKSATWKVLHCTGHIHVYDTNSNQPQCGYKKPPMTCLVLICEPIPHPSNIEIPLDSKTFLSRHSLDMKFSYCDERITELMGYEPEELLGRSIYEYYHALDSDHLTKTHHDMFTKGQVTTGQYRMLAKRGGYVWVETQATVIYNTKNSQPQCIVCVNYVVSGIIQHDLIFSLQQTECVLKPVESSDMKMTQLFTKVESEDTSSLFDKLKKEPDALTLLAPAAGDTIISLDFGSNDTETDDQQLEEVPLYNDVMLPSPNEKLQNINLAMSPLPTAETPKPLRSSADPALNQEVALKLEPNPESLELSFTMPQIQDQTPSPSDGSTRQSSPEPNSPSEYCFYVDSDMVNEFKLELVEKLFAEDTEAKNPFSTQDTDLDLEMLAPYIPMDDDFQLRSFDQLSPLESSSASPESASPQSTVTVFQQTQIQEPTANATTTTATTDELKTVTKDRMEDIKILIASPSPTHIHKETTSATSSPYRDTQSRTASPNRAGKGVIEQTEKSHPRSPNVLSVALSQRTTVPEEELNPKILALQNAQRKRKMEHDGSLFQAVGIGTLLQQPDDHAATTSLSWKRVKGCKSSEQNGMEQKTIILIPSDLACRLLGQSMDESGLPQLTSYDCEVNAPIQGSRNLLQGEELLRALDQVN
smiles,measurement,setting,value
CN1CCC[C@H]1c1cccnc1,outcome,[1],inactive
same,outcome,[2],inactive
same,outcome,[3],inactive
same,outcome,[4],inactive
same,outcome,[5],inactive
same,outcome,[6],inactive
same,outcome,[7],inactive
same,outcome,[8],inactive
same,outcome,[9],inactive
same,outcome,[10],inactive
same,outcome,[11],inactive
same,outcome,[12],inactive
same,outcome,[13],inactive
same,outcome,[14],inactive
same,outcome,[15],inactive
same,outcome,[16],inactive
same,outcome,[17],inactive
same,outcome,[18],inactive
COC(=O)CCCCC(=O)OC,outcome,[1],inactive
same,outcome,[2],inactive
same,outcome,[3],inactive
same,outcome,[4],inactive
same,outcome,[5],inactive
same,outcome,[19],inactive
same,outcome,[6],inactive
same,outcome,[7],inactive
same,outcome,[8],inactive
same,outcome,[9],inactive
same,outcome,[10],inactive
same,outcome,[11],inactive
same,outcome,[12],inactive
same,outcome,[13],inactive
same,outcome,[14],inactive
same,outcome,[20],inactive
same,outcome,[15],inactive
same,outcome,[16],inactive
same,outcome,[17],inactive
same,outcome,[18],inactive
CCc1ccc(CCOc2ccc(CC3SC(=O)NC3=O)cc2)nc1 (stereo unspecified),AC50,[1],91.3 µM (active)
same,outcome,[2],inactive
same,AC50,[3],15.1 µM (active)
same,AC50,[4],15.9 µM (active)
same,AC50,[6],88.3 µM (active)
same,AC50,[7],84 µM (active)
same,AC50,[8],68.5 µM (active)
same,AC50,[9],78.1 µM (active)
same,AC50,[10],14.2 µM (active)
same,AC50,[11],11 µM (active)
same,AC50,[12],68.3 µM (active)
same,outcome,[13],inactive
same,AC50,[14],23.6 µM (active)
same,outcome,[20],inactive
same,AC50,[15],85.2 µM (active)
same,outcome,[16],inactive
same,AC50,[17],64.9 µM (active)
same,AC50,[18],50 µM (active)
Oc1cccc(O)c1,outcome,[1],inactive
same,outcome,[3],inactive
same,outcome,[4],inactive
same,outcome,[5],inactive
same,outcome,[19],inactive
same,outcome,[6],inactive
same,outcome,[7],inactive
same,outcome,[8],inactive
same,outcome,[9],inactive
same,outcome,[10],inactive
same,outcome,[11],inactive
same,outcome,[12],inactive
same,outcome,[13],inactive
same,outcome,[14],inactive
same,outcome,[20],inactive
same,outcome,[15],inactive
same,outcome,[16],inactive
same,outcome,[17],inactive
same,outcome,[18],inactive
CC#C[C@]1(O)CC[C@H]2[C@@H]3CCC4=CC(=O)CCC4=C3[C@@H](c3ccc(N(C)C)cc3)C[C@@]21C,AC50,[1],29.2 µM (active)
same,AC50,[2],4.48 µM (active)
same,AC50,[3],8.69 µM (active)
same,AC50,[4],50 µM (active)
same,AC50,[6],35.1 µM (active)
same,AC50,[7],24.2 µM (active)
same,AC50,[8],43.6 µM (active)
same,AC50,[9],71.5 µM (active)
same,AC50,[10],28.4 µM (active)
same,AC50,[11],40.8 µM (active)
same,AC50,[12],31.6 µM (active)
same,outcome,[13],inactive
same,outcome,[14],inactive
same,AC50,[20],85.5 µM (active)
same,AC50,[15],75.9 µM (active)
same,AC50,[16],85.2 µM (active)
same,AC50,[17],68.4 µM (active)
same,AC50,[18],26 µM (active)
CCCOC(=O)c1ccc(O)cc1,outcome,[1],inactive
same,outcome,[2],inactive
same,outcome,[3],inactive
same,outcome,[4],inactive
same,outcome,[19],inactive
same,outcome,[6],inactive
same,outcome,[7],inactive
same,outcome,[8],inactive
same,outcome,[9],inactive
same,outcome,[10],inactive
same,outcome,[11],inactive
same,outcome,[12],inactive
same,outcome,[13],inactive
same,outcome,[14],inactive
same,outcome,[20],inactive
same,outcome,[15],inactive
same,outcome,[16],inactive
same,outcome,[17],inactive
same,outcome,[18],inactive
CCC(C)(C)C1CCC(O)CC1 (stereo unspecified),outcome,[1],inactive
same,outcome,[2],inactive
same,outcome,[3],inactive
same,outcome,[4],inactive
same,outcome,[5],inactive
same,outcome,[6],inactive
same,outcome,[7],inactive
same,outcome,[8],inactive
same,outcome,[9],inactive
same,outcome,[10],inactive
same,outcome,[11],inactive
same,outcome,[12],inactive
same,outcome,[13],inactive
same,outcome,[14],inactive
same,outcome,[20],inactive
same,outcome,[15],inactive
same,outcome,[16],inactive
same,outcome,[17],inactive
same,outcome,[18],inactive
